From PubChem BioAssay (NCI)
About 83,000 compounds went through this panel and 20% of them were active in at least one assay; those are over-represented in the sample as a whole.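 Activity criterion: percent growth below 10, measured after cells in 96-well plates were exposed to a single compound concentration for 48 hours.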 A number with no mark means an inactive call. Activity calls are given as the source filed them.

Tests used:
Assay in all cases: NCI-60 one-dose screen, 48 h (100 = growth as untreated, 0 = no growth, -100 = all killed)
Settings in all cases: 10 µM
DU-145 prostate = system: DU-145 prostate
K-562 leukemia = system: K-562 leukemia
MALME-3M melanoma = system: MALME-3M melanoma
MDA-MB-231 breast = system: MDA-MB-231 breast
RXF 393 renal = system: RXF 393 renal
SF-268 CNS = system: SF-268 CNS
SF-295 CNS = system: SF-295 CNS
SF-539 CNS = system: SF-539 CNS
UACC-257 melanoma = system: UACC-257 melanoma
M14 melanoma = system: M14 melanoma

| SMILES | growth (DU-145 prostate) | growth (K-562 leukemia) | growth (MALME-3M melanoma) | growth (MDA-MB-231 breast) | growth (RXF 393 renal) | growth (SF-268 CNS) | growth (SF-295 CNS) | growth (SF-539 CNS) | growth (UACC-257 melanoma) | growth (M14 melanoma) |
| --- | --- | --- | --- | --- | --- | --- | --- | --- | --- | --- |
| Clc1ccc(-c2nc(-c3cccs3)cn3ccnc23)cc1 | 94.7% | 26.1% | 86% | 66.5% | 86.7% | 82.8% | 81.9% | 76.7% | 70.2% | 61.5% |
| CN(C)c1ccc2c(c1)OC(N)=C(C#N)C2c1ccc2c(c1)CCCN2C (stereo not given) | 25.7% | 16.5% | 67.8% | 38.6% | 8.31% (active) | 49.4% | -14.4% (active) | -2.99% (active) | 54.7% | 2.75% (active) |
| COc1cc(-c2cc(-c3cc(OC)c(OC)c(OC)c3)nc3nc(N)[nH]c(=O)c23)ccc1Oc1ccnc2cc(Cl)ccc12 | 33.9% | 10.6% | 59% | 36.7% | -13% (active) | 47.2% | 93.5% | -59.7% (active) | 66.6% | 12.6% |
| COc1cc(Cl)cc(-c2nn(-c3cccc(NC(=O)Nc4cccc(C(F)(F)F)c4)c3)cc2-c2ccncc2)c1 | 15.9% | 7.61% (active) | -16.6% (active) | -9.21% (active) | 11.8% | 27.9% | -7.87% (active) | 17% | -11.7% (active) | 9.99% (active) |
| COc1ccc(-c2cn[nH]c2-c2cc(OC)c(OC)c(OC)c2)cc1 | 4.46% (active) | 6.36% (active) | 76.4% | 8.75% (active) | 14.8% | 19.7% | 6.26% (active) | -32% (active) | 49.2% | 3.85% (active) |
| COc1ccc(-n2nnc3c(sc4ccccc43)c2=O)cc1 | 60.2% | 91.5% | 80.6% | 53.8% | 45% | 53.1% | 42.3% | 54.7% | 80.8% | 86.5% |
| CC(=O)N(O)c1ccc(/C=C/c2ccccc2)cc1 | 3.54% (active) | 73.3% | 94% | 48.7% | -11% (active) | 12.4% | -26.7% (active) | 33.6% | -6.82% (active) | 46.2% |
| O=C(CCCC(=O)N/N=C/c1cc(Cl)ccc1O)N/N=C\c1cc(Cl)ccc1O | 42.9% | 13.9% | 31.2% | 37.5% | 39.2% | 26.4% | -5.9% (active) | 14.1% | -1.55% (active) | 12.9% |
| C=CCOc1ccc2c(c1)CC[C@@H]1[C@@H]2CC[C@]2(C)C(=O)/C(=N/O)C[C@@H]12 | 21.8% | 19.5% | 74.4% | 9.69% (active) | 1.96% (active) | 43.8% | 78.7% | 86.6% | 76.5% | 61.3% |
| Cc1ccc(-n2nnc3c(sc4ccccc43)c2=O)cc1 | 33.7% | 80.3% | 68.1% | 40.9% | 59.9% | 39.8% | 27.3% | 57.2% | 83% | 83.1% |
| COc1ccc(-c2nnc(N3CCN(C(=O)CN4CCN(c5ccc(Cl)cc5)CC4)CC3)nc2-c2ccc(OC)cc2)cc1 | 80.2% | 32% | 80.8% | 78.7% | 53.6% | 69% | 45.2% | 82.2% | 70.2% | 71.4% |
| Cc1cc(Nc2cccc(F)c2)nc(NCc2ccccc2)n1 | 22.8% | 13.3% | 43.9% | 20.9% | 76.6% | 40.4% | 16.7% | 56.8% | 29.8% | 28.5% |
| CNCCCNCCCN1C(=O)c2ccc3c4c(ccc(c24)C1=O)C(=O)N(CCCNCc1ccccc1OC)C3=O | -91.5% (active) | 4.42% (active) | -89.7% (active) | 7.69% (active) | -11.5% (active) | 4.85% (active) | 25.3% | 24.3% | -80.7% (active) | 0.979% (active) |
| CCOc1cc(Br)c(C(C)NC(=O)c2cccc(OC)c2)cc1OCC (stereo not given) | 93.4% | 8.6% (active) | -9.34% (active) | 39% | 41.6% | 75.5% | 92.1% | 76.2% | -66.9% (active) | -67.2% (active) |
| O=C1/C(=C/c2ccc(O)cc2)Oc2ccc(Cl)cc21 | 114% | 96% | 82.4% | 60.1% | 65.6% | 93% | 89.9% | 66.7% | 79% | 93.9% |
| Nc1cc(O)cc(O)c1 | 103% | 99.5% | 97.5% | 93.9% | 120% | 100% | 94.9% | 92.1% | 108% | 100% |
| COc1ccc(COC(=O)CC(C)C)cc1 | 107% | 96.1% | 100% | 106% | 101% | 93% | 97.1% | 96.1% | 87.7% | 99.6% |
| COC(=O)C1(C(=O)OC)C2C(=O)C3C(C21)C3(C(=O)OC(C)(C)C)C(=O)OC(C)(C)C (stereo not given) | 118% | 103% | 115% | 121% | 105% | 111% | 103% | 115% | 107% | 104% |
| COc1cccc(-c2nnc(COc3ccc(-c4nc5ccc(C)cc5[nH]4)cc3OC)o2)c1 | 65.2% | 13.5% | 52.8% | 64.5% | 85.1% | 101% | 99.2% | 57.4% | 97.1% | 53.9% |
| C=CCN1C(=O)/C(=C\c2ccc3c(c2)CCC3)SC1=S | 106% | 103% | 93.7% | 98.8% | 101% | 102% | 95.2% | 95.5% | 110% | 101% |
| CCCCCCCC/C=C/CCCCCCCCC1=NCCN1CCO | 84.7% | -11.8% (active) | 85.8% | 68.3% | 56.8% | 77.3% | 39.6% | 75.6% | 83.5% | 74% |
| COc1ccc(C2C=C(c3ccc(Cl)cc3)N=C3SC=CN32)c(Br)c1 (stereo not given) | 97% | 66.1% | 106% | 47.7% | 69.8% | 71.2% | 55.6% | 91.1% | 83.2% | 78.6% |
| O=S(=O)(NC1c2ccccc2Oc2ccccc21)c1ccccc1 | 112% | 91.3% | 97.8% | 100% | 86.6% | 98.9% | 97.8% | 93.7% | 98.2% | 98.7% |
| O=C(Nc1ccc(Oc2ccc(Nc3nc4ccccc4s3)cc2)cc1)Nc1ccc(Cl)c(Cl)c1 | 39.1% | 21.9% | 47.9% | 22.8% | 56.5% | 35.9% | 17.8% | 50.9% | 61.3% | 26.3% |
| COc1ccc(-c2nsc3c2NC(=O)CC3c2cccc(Cl)c2)cc1 (stereo not given) | 23.7% | 10.4% | 26.2% | 51.6% | -1.29% (active) | 57.2% | 5.03% (active) | -14.1% (active) | 45% | 19.2% |
| CCOC(=O)c1c(C(F)(F)F)n([O-])c2ccc(OC)cc2[n+]1=O | 26.2% | 2.01% (active) | 25.8% | 19.8% | 41.9% | 31.1% | -36% (active) | 48.8% | -5.73% (active) | 26.9% |
| Nc1nsc(C(=O)c2ccc(O)cc2)n1 | 105% | 107% | 109% | 90.4% | 120% | 101% | 99.4% | 92.9% | 87% | 105% |
| COc1cc2c3c(cccc3c1)C(=O)N(CCN1CCCC1)C2=O | 15.1% | 4.01% (active) | -21.7% (active) | 29.1% | 10.9% | 28.2% | 40.2% | 30.1% | -10.4% (active) | 25.7% |
